Test results: PMC4336329 (PLoS ONE, 2015)
Among all 310,000 compounds or so, about 14,000 (4.5%) showed an effect of 50% or more. Effects have a minus sign here. This is one part of a sample in which strong results are shown more often than they occur.

Target: human ether-à-go-go-related gene (hERG) potassium channel (human, UniProt Q12809)
Experiment: primary screen, population patch clamp on CHO cells stably expressing hERG; higher = less effect of the substance
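Note: peak tail current of the secondary pulse compared with the same well before compound.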

Sequence of human ether-à-go-go-related gene (hERG) potassium channel (Q12809 whole entry, looked up): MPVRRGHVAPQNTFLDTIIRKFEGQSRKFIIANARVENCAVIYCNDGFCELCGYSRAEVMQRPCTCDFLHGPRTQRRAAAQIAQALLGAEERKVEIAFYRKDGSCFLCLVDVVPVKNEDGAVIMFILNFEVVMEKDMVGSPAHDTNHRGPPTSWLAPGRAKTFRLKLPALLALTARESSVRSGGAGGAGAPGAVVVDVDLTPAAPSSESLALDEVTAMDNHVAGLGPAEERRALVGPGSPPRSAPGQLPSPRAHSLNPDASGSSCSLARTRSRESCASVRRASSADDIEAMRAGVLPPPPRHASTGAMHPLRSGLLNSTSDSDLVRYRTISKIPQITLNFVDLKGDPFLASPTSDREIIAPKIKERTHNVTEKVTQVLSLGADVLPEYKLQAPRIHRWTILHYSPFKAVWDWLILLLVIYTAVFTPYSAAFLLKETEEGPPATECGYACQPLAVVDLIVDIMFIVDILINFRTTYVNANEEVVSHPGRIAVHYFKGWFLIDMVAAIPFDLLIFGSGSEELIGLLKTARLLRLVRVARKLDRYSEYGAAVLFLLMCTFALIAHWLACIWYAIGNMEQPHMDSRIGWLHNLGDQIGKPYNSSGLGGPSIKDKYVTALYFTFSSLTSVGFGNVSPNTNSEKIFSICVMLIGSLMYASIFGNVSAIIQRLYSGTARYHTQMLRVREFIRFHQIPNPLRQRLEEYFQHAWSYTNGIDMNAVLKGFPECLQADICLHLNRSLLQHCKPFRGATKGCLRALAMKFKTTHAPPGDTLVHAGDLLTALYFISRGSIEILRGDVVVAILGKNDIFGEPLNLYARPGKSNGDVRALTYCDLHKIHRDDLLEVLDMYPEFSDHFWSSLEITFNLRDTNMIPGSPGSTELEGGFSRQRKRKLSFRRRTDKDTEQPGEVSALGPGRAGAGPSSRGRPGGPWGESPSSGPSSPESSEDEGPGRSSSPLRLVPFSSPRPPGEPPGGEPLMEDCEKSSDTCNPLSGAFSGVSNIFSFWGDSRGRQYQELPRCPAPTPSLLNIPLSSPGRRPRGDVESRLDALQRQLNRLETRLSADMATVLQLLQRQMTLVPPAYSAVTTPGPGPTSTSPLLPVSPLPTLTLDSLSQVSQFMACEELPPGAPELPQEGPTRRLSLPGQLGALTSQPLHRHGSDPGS

| SMILES | hERG current change (%, negative = inhibition) at 10uM [%] |
| --- | --- |
| Cc1ccc(S(=O)(=O)NC(CC(C)C)C(=O)NCC(C)(C)N2CCOCC2)cc1 (stereo not drawn) | 11.6 |
| CCSc1nsc(NC(=O)Nc2ccc(F)cc2F)n1 | 24.1 |
| Cn1c(=O)[nH]c2nnc(-c3ccc(Cl)c(Cl)c3)nc2c1=O | 8.52 |
| CCN(CC)CCNC(=S)NC(=O)c1cn(-c2ccccc2)nc1-c1ccc(OC)cc1 | -27.3 |
| O=C(NCc1ccc2c(c1)CCO2)Nc1cccc(C(F)(F)F)c1 | 12.6 |
| CCOc1cccc2cc(-c3csc(NC(=O)CCC(=O)NCCCN4CCC(C)CC4)n3)c(=O)oc12 | -44.6 |
| CCOC(=O)CN/C=C(\C#N)c1ccccc1 | 16.2 |
| COc1ccc(C(=O)Nc2ccccc2N2CCN(C(=O)c3ccccc3)CC2)cc1Br | -8.68 |
| CCOC(=O)c1cn(Cc2ccccc2)nc1-c1ccccc1 | -8.37 |
| COc1ccc(-c2nc(CN3CCC(C(=O)NC4CCCC4)CC3)c(C)o2)cc1OC | -36.4 |
| COc1cccc(CNc2nc(SC)ncc2CO)c1 | 14.5 |
| O=C(NNc1nc2ccccc2s1)c1ccccc1F | -7.04 |
| O=C(NNC(=S)NCc1ccco1)c1ccc(Cl)s1 | 14.5 |
| Cn1cnnc1SCC(=O)Nc1cccc(S(=O)(=O)N2CCCCCC2)c1 | -17.4 |
| COc1cccc(CC(=O)OCC(=O)N2CCN(c3ccc(F)cc3)CC2)c1 | -60.6 |
| O=C(/C=C/c1ccc(Cl)cc1)N1CCN(c2ccccc2[N+](=O)[O-])CC1 | -75.4 |
| Cc1cccc(OCC(=O)N2CCCc3ccccc32)c1 | 8.85 |
| Cc1cc(/C=N/NC(=O)c2ccc(O)cc2)c(C)n1C1CC1 | 20.4 |
| CCCCN1CCCC1CNC(=O)c1cc(C#N)c2ccccc2c1OC (stereo not drawn) | -64.3 |
| CC(=O)c1sc(-c2ccc(F)cc2)cc1NS(=O)(=O)c1ccc(C)cc1 | 7.93 |
| COc1cc(NS(=O)(=O)c2ccc(NC(=O)C34CC5CC(CC(C5)C3)C4)cc2)ncn1 | -4.59 |
| O=C(CCS(=O)(=O)c1cccc2nonc12)N1CCN(c2ccc(F)cc2)CC1 | -60.8 |
| CSc1cccc(NC(=O)C2C3C=CC4(O3)C2C(=O)N(CCN2CCOCC2)C4C(=O)NC2CCCCC2)c1 (stereo not drawn) | 9.21 |
| Cc1ccc(SCc2cn3c(C)cc(C)nc3n2)cc1 | -67.1 |

| SMILES | hERG current change (%, negative = inhibition) at 10uM [%] |
| --- | --- |
| CCCc1nc(SCC(=O)Nc2nnc(SCC)s2)c2c(=O)n(C)c(=O)n(C)c2n1 | 3.68 |
| Cn1ccnc1SCC(=O)c1cc2ccccc2o1 | 4.65 |
| CC(=O)Nc1ccc(S(=O)(=O)N2CCN(c3nc(NC4CCCC4)c4ccccc4n3)CC2)cc1 | -75.8 |
| CSc1nsc(SCC(=O)Nc2nc3ccccc3s2)n1 | 9.66 |
| CCOCCn1c(=O)c2c(nc3n2CCCN3CCc2ccccc2)n(C)c1=O | -22.8 |
| Nc1nc(-c2ccccc2)nc2sc3c(c12)CCCC3 | 11.7 |
| CCOc1cccc(-c2c(C(=O)N/N=C(\C)c3ccncc3)nnn2-c2nonc2N)c1 | -43.6 |
| CC(C)C(=O)NNS(=O)(=O)c1ccccc1[N+](=O)[O-] | 3.1 |
| O=C(O)c1ccc(NS(=O)(=O)c2ccc3c(c2)C(=O)c2ccccc2C3=O)cc1 | 18.5 |
| O=C(CCCNC(=O)/C(=C/c1ccc(F)cc1)NC(=O)c1ccccc1)OCc1ccccc1 | -64.3 |
| CCN(CC)S(=O)(=O)c1ccc2c(c1)nc(CCC(=O)OCC(=O)Nc1c(F)cccc1F)n2C | -34.6 |
| CCSc1nc2c(c(=O)[nH]c(=O)n2C)n1C/C=C(/C)Cl | -17.2 |
| C=CCn1c(SCC(=O)N(CC)C2CCS(=O)(=O)C2)nc2cc(C(=O)O)ccc2c1=O (stereo not drawn) | 5.01 |
| CSc1nnc(C(C)(C)C)c(=O)n1/N=C/c1ccc(Cl)cc1 | 0.0206 |
| COc1ccc(Cc2nnc(NS(C)(=O)=O)s2)cc1 | 3.9 |
| O=C(c1cccn2c(=O)c3cc(Br)ccc3nc12)N1CCN(c2ccccn2)CC1 | -33.6 |
| Cn1nc(-c2ccccc2F)c2cc(C(=O)Nc3ccc4c(c3)OCCO4)sc21 | 14.8 |
| OCCCC1CCCCN1Cc1nc(Cc2ccccc2Cl)no1 (stereo not drawn) | -78.9 |
| C=CCc1ccccc1OCC(O)CN1CCN(c2ccc(OC)cc2)CC1.Cl (stereo not drawn) | -66.5 |
| CS/C(=N/S(=O)(=O)c1ccc(C)cc1)c1ccccc1 | -3.56 |
| O=C(COc1ccc(NC(=O)c2ccccc2[N+](=O)[O-])cc1)c1ccc(F)cc1 | 2.93 |
| Cc1ccc(NC(=O)c2ccc(-n3cncn3)c([N+](=O)[O-])c2)cc1 | -17.9 |
| Cl.N=c1n(CCN2CCCC2)c2ccccc2n1CC(O)c1ccco1 (stereo not drawn) | -34 |
| CC(C)C[NH+]=c1cc(-c2ccccc2)oc2ccc(Cl)cc12.F[B-](F)(F)F | -87.4 |
